From the supplement of paper PMC6522484 come the findings set out here.

± gives the standard deviation of the averaged measurements.

Assay [1] concerns DLD1. Briefly: cell viability (CellTiter-Glo) relative to plate median (fraction of plate median); higher = more viable cells. As to conditions: 5 µM; treatment time 24 h; reporter: 7TFP. Summed up:
(§1)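 Values are well luminescence normalised to the plate median, from either a firefly luciferase or a CellTiterGlo readout on parallel plates. The cells, colorectal cancer lines stably transduced with lentiviral 7TFP or TCF4/Wnt firefly luciferase reporters, were treated with library compounds at a final 5 µM for 24 h. The mean of two independent replicates is listed.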

In another assay the test system is HCT116. The assay is described as above. Conditions: 5 µM; treatment time 24 h; reporter: TCF4/Wnt. The procedure, abridged:
as §1

Assay [2] has as its system SW480. Described as above. As to conditions: 5 µM; treatment time 24 h; reporter: 7TFP. Summed up:
as §1

Assay [3] deals with DLD1. Description: TCF/Wnt firefly luciferase reporter signal relative to plate median (fraction of plate median); higher = higher Wnt reporter signal. As to conditions: 5 µM; treatment time 24 h; reporter: 7TFP. Summed up:
as §1

The subject of assay [4] is SW480. The assay is described as above. Conditions: 5 µM; treatment time 24 h; reporter: 7TFP. Summed up:
as §1

Consider `COC1=C(OC)C(=O)C(C/C=C(\C)CC/C=C(\C)CC/C=C(\C)CC/C=C(/C)CC/C=C(\C)CC/C=C(\C)CC/C=C(\C)CC/C=C(\C)CC/C=C(\C)CCC=C(C)C)=C(C)C1=O`, for which the cell viability with DLD1 [1] was determined as 1.02 ± 0.035; in the assay on HCT116, 0.993 ± 0.067; in the assay with SW480 [2] it was 1.115 ± 0.0071. The “TCF/Wnt firefly luciferase reporter signal” value in the assay with DLD1 [3] turned out to be 0.98 ± 0.057; with SW480 [4], 0.923 ± 0.15.
For `Cc1cc(O)c2c(c1)C(=O)c1cccc(O)c1C2=O` the same measures were 0.921 ± 0.04, 1.07 ± 0.21, 0.936 ± 0.013, 0.893 ± 0.15 and 0.934 ± 0.042.
Taken in the same sequence, the figures for `CNc1ccccc1C(=O)N1CCc2c([nH]c3ccccc23)C1=O` were 1.03 ± 0.043, 0.996 ± 0.1, 0.994 ± 0.0085, 1.14 and 1.09 ± 0.14.
As for `CC(=O)NCCCS(=O)(=O)O`, the cell viability was determined as 1.03 ± 0.091 with DLD1 [1], 1.03 ± 0.028 in the assay with HCT116 and 1.025 ± 0.0071 with SW480 [2]. Besides, the “TCF/Wnt firefly luciferase reporter signal” value in the assay with DLD1 [3] amounted to 1.12 ± 0.11; with SW480 [4], 1.06 ± 0.071.
For `CNC[C@H](O)c1ccc(O)c(O)c1` the same measures were 0.9995 ± 0.00071, 1.05 ± 0.021, 0.916 ± 0.064, 1.11 ± 0.064 and 1.12 ± 0.042.
In the case of `CCN(CC)C(=O)N1CCN(C)CC1`, the cell viability turned out to be 0.9275 ± 0.0035 in the assay on DLD1 [1], 0.89 ± 0.079 with HCT116 and 1.03 ± 0.021 in the assay on SW480 [2]. For the same compound, the entries for the “TCF/Wnt firefly luciferase reporter signal” value with DLD1 [3] and in the assay on SW480 [4] were 0.981 ± 0.098 and 1.09 ± 0.021, respectively.
Turning to `CCOC(=O)[C@H](CCc1ccccc1)N[C@@H](C)C(=O)N1CCC[C@H]1C(=O)O`, the cell viability with DLD1 [1] came out at 0.971 ± 0.018; with HCT116, 1.11 ± 0.085; with SW480 [2] it was 1 ± 0.029. Moreover, the entries for the “TCF/Wnt firefly luciferase reporter signal” value in the assay on DLD1 [3] and in the assay on SW480 [4] were 1.04 ± 0.035 and 0.994 ± 0.023, respectively.
As to `CC(C)CCC[C@@H](C)[C@H]1CC[C@H]2[C@@H]3CC(=O)[C@H]4C[C@@H](O)CC[C@]4(C)[C@H]3CC[C@]12C` [5alpha-CHOLESTAN-3beta-OL-6-ONE], the cell viability amounted to 0.985 ± 0.05 in the assay on DLD1 [1], 1.01 ± 0.014 in the assay on HCT116 and 1.015 ± 0.0071 in the assay on SW480 [2]. Further, the “TCF/Wnt firefly luciferase reporter signal” value in the assay with DLD1 [3] stood at 0.904 ± 0.15; in the assay on SW480 [4], 0.874 ± 0.047.
For `CC(=O)Nc1ccc(OC(=O)c2ccccc2O)cc1` the same measures were 0.999 ± 0.016, 0.989 ± 0.03, 0.978 ± 0.074, 1 ± 0.095 and 0.891 ± 0.043.
For `O=C(Oc1cccc2cccnc12)c1ccccc1`, the cell viability was found to be 0.999 ± 0.044 in the assay with DLD1 [1], 0.891 ± 0.029 in the assay with HCT116 and 1.03 ± 0.035 in the assay with SW480 [2]. Further, the “TCF/Wnt firefly luciferase reporter signal” value turned out to be 0.856 ± 0.071 with DLD1 [3] and 0.871 ± 0.025 in the assay with SW480 [4].
On to `O=c1c(O)cc([C@H]2Oc3cc(O)cc(O)c3C[C@H]2O)cc2c([C@H]3Oc4cc(O)cc(O)c4C[C@H]3O)cc(O)c(O)c12`, for which the values for the cell viability in the assay with DLD1 [1], in the assay with HCT116 and with SW480 [2] were 0.934 ± 0.033, 1.01 ± 0.02 and 0.966 ± 0.02, respectively. In addition, the “TCF/Wnt firefly luciferase reporter signal” value turned out to be 0.949 ± 0.044 with DLD1 [3] and 1.04 ± 0.1 with SW480 [4].
Taken in the same sequence, the figures for `O=C1O[C@H]([C@@H](O)CO)C(O)=C1O` were 0.983 ± 0.024, 1.02 ± 0.12, 1.01 ± 0.035, 0.87 ± 0.069 and 0.969 ± 0.073.
Turning to `CCN(CC)CCOC(=O)c1ccc(N)cc1`, the values for the cell viability with DLD1 [1], with HCT116 and in the assay on SW480 [2] were 1.01 ± 0.12, 1.05 ± 0.028 and 1.03 ± 0.021, respectively. In addition, the “TCF/Wnt firefly luciferase reporter signal” value in the assay on DLD1 [3] turned out to be 1.09 ± 0.092; in the assay on SW480 [4], 1.06 ± 0.014.
For `NCCC(=O)N[C@@H](Cc1c[nH]cn1)C(=O)O`, the cell viability was found to be 1.08 ± 0.064 in the assay on DLD1 [1], 1.04 ± 0.021 in the assay with HCT116 and 1.01 ± 0.016 with SW480 [2]. For the same compound, the entries for the “TCF/Wnt firefly luciferase reporter signal” value with DLD1 [3] and in the assay with SW480 [4] were 1.24 ± 0.092 and 1.17 ± 0.11, respectively.
For the compound `CCc1cnn2c(NCc3ccc[n+]([O-])c3)cc(N3CCCC[C@H]3CCO)nc12` [Dinaciclib], the figures for the cell viability with DLD1 [1], in the assay on HCT116 and in the assay with SW480 [2] were 0.99 ± 0.042, 0.779 ± 0.069 and 1.32 ± 0.12, respectively. Further, the “TCF/Wnt firefly luciferase reporter signal” value in the assay on DLD1 [3] is 0.57 ± 0.12; in the assay on SW480 [4] it was 0.789 ± 0.035.
